Test results as given in PubChem BioAssay (NCI).
Compounds without any hit were thinned out: in the full panel of roughly 83,000, 20% have a hit.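 Activity criterion: percent growth below 10, measured after cells in 96-well plates were exposed to a single compound concentration for 48 hours.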 A number with no mark means an inactive call. The source made the active and inactive calls.

How the values were obtained:
Experiment in all cases: NCI-60 one-dose screen, 48 h (100 = growth as untreated, 0 = no growth, -100 = all killed)
Conditions in all cases: 10 µM unless noted
BT-549 breast = system: BT-549 breast
MDA-MB-435 melanoma = system: MDA-MB-435 melanoma
SW-620 colon = system: SW-620 colon
HCT-116 colon = system: HCT-116 colon
HCC-2998 colon = system: HCC-2998 colon
KM12 colon = system: KM12 colon
MCF7 breast = system: MCF7 breast

`O=C1CSC(c2ccccc2Cl)N1c1nnc(-c2ccncc2)o1` (stereo not given) was tested, and the growth (BT-549 breast) was 116%, the growth (MDA-MB-435 melanoma) was 99.6% and the growth (SW-620 colon) was 99.6%. For the same molecule, the growth (HCT-116 colon) was 85.5%, the growth (HCC-2998 colon) was 97.9% and the growth (KM12 colon) was 105%.
`COc1cccc(CNC(=O)c2cccc(C3CC(=O)c4c(cc(OC)c(OC)c4OC)O3)c2)c1` (stereo not given) was tested, and the growth (BT-549 breast) was 32.8%, the growth (MDA-MB-435 melanoma) was -42.4% (active) and the growth (SW-620 colon) was 34.9%. The growth (HCT-116 colon) was 18.5%, the growth (HCC-2998 colon) was 95.2% and the growth (KM12 colon) was 41.8%.
For `CCOC(=O)c1ccc2n1CCCc1cnc(NC(C)=O)nc1-2`, the growth (BT-549 breast) was 104%, the growth (MDA-MB-435 melanoma) was 102% and the growth (SW-620 colon) was 106%. It also gave a growth (MCF7 breast) of 101%, a growth (HCT-116 colon) of 107% and a growth (HCC-2998 colon) of 122%. It also gave a growth (KM12 colon) of 109%.
In the case of `Cc1c([C@H](C(Cl)Cl)[C@H](O)[C@H]2C[C@H](C)C(=O)O2)ccc2c1C(=O)[C@H]1[C@H]2C[C@@H](Br)[C@@]23O[C@@H](CO[C@H]2O)CC13C` (stereo not given in full), the growth (BT-549 breast) is reported as 37.6%, the growth (MDA-MB-435 melanoma) is reported as -40% (active) and the growth (SW-620 colon) is reported as 14.6%. The growth (HCT-116 colon) was 15.1%, the growth (HCC-2998 colon) was 8.99% (active) and the growth (KM12 colon) was 2.99% (active).
